Our source for the z-score and composite z-score values is PubChem BioAssay.

A short description of assay [1]: optical density shifts of acrAB sulA E. coli – strain DRC41, OD650, 48 h, E. coli filamentation inducer project, primary screen (AID 1152).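 Also: E. coli MC1000 strain DRC41 lacking acrAB efflux pump and sulA.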 Particulars: higher = more signal, called active from +8 up or from −8 down.
The nature of assay [2]: probe aLefty1 binding on compound microarray – biochemical, small-molecule microarray, 635/667 nm fluorescence, primary screen (AID 1153).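 Also: score merges spot fluorescence with signal-to-noise ratio from the scanned slide images.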 Conditions: higher = more signal.
The nature of assay [3]: plasmodial surface anion channel blockers, osmotic lysis – cell-based, P. falciparum Indochina, OD700, 1 h, primary screen (AID 1154). Particulars: P. falciparum Indochina infected RBC osmotic lysis, higher = more signal, called active from +8 up or from −8 down.
The nature of assay [4]: plasmodial surface anion channel blockers, osmotic lysis – cell-based, P. falciparum Indochina, OD700, 2 h, primary screen (AID 1155).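 Also: lysis reports solute entry through the parasite surface anion channel PSAC.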 Conditions: P. falciparum Indochina infected erythrocytes, higher = more signal, called active from +8 up or from −8 down.
Assay [5] is described as follows: changes in parasitized red cell lysis, either direction – P. falciparum Indochina, OD700, 3 h, PSAC antagonist project, primary screen (AID 1156). Particulars: P. falciparum-infected erythrocytes, osmotic lysis, higher = more signal, called active from +8 up or from −8 down.
The nature of assay [6]: plasmodial surface anion channel blockers, osmotic lysis – cell-based, P. falciparum Indochina, OD700, 18 h, primary screen (AID 1157). Particulars: P. falciparum Indochina infected erythrocytes, osmotic lysis OD700, 18 h; higher = more signal, called active from +8 up or from −8 down.
Assay [7] in a line: S6 kinase pathway phospho-S6 level changes – cell-based, A549, cytoblot, luminescence, serum-stimulated, primary screen (AID 1158).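 Also: serum-stimulated A549 lung adenocarcinoma cells; signal is phosphorylated S6 detected by cytoblot immunostaining with HRP secondary.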 Conditions: 5 h, higher = more signal.
Assay [8] deals with NADPH oxidase 2 (Homo sapiens) (UniProt P04839). Description: compounds shifting NOX2 Amplex Red fluorescence – cell-based, HEK293-NOX2, PMA-stimulated, NOX inhibitor project, primary screen (AID 1159). Also: test concentration not given here. Conditions: 45 min, higher = more signal, called active from +8 up or from −8 down.
The target of assay [9] is NADPH oxidase 4 (Homo sapiens) (UniProt Q9NPH5). The experiment in a line: compounds shifting NOX4 Amplex Red fluorescence – cell-based, HEK293-NOX4, tetracycline-induced, NOX inhibitor project, primary screen (AID 1160). Particulars: HEK293-NOX4, Amplex Red H2O2 fluorescence, 45 min; higher = more signal, called active from +8 up or from −8 down.
Assay [10] deals with NADPH oxidase 5 (Homo sapiens) (UniProt Q96PH1). Description: compounds shifting NOX5 Amplex Red fluorescence – cell-based, HEK293-NOX5, NOX inhibitor project, primary screen (AID 1161). Conditions: HEK293-NOX5, ionomycin, 45 min, higher = more signal.
The nature of assay [11]: compound effects on lung adenocarcinoma cell viability – A549, calcein-AM fluorescence, 48 h, basal, profiling panel (AID 1162). Also: test concentration not given here. Particulars: higher = more signal.
Assay [12] is described as follows: compound effects on differentiated 3T3-L1 adipocyte viability – cell-based, 3T3-L1 adipocytes, calcein-AM fluorescence, 48 h, basal, profiling panel (AID 1163). Also: test concentration not given here. Conditions: 3T3-L1 adipocytes viability, higher = more signal.
The nature of assay [13]: compound effects on hepatocellular carcinoma cell viability – HepG2, calcein-AM fluorescence, 48 h, basal, profiling panel (AID 1164). Also: test concentration not given here. Conditions: higher = more signal.
Assay [14] is described as follows: compound effects on multiple myeloma cell viability – MM1S, calcein-AM fluorescence, 48 h, basal, profiling panel (AID 1165). Also: test concentration not given here. Conditions: higher = more signal.
A short description of assay [15]: calcein-AM signal in unstimulated myeloma cells – cell-based, calcein-AM fluorescence, 48 h, PK04 Diversity Set, profiling panel (AID 1166).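 Also: cells grown under basal conditions without added stimulus; test concentration not given here.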 Particulars: RPMI8226 myeloma viability, higher = more signal.
A short description of assay [16]: JC-1 mitochondrial signal, unstimulated HepG2 cells – cell-based, JC-1 fluorescence, 24 h, 100 nL compound, profiling panel (AID 1167). Also: test concentration not given here. Conditions: HepG2 mitochondrial potential, higher = more signal.
Assay [17] is described as follows: JC-1 mitochondrial signal, unstimulated adipocytes – cell-based, JC-1 fluorescence, 3T3-L1 adipocytes, 24 h, 100 nL compound, profiling panel (AID 1168). Also: test concentration not given here. Particulars: JC-1 mitochondrial fluorescence, higher = more signal, called active from +8 up or from −8 down.
A short description of assay [18]: JC-1 mitochondrial signal, unstimulated myeloma cells – cell-based, JC-1 fluorescence, RPMI8226, 24 h, 100 nL compound, profiling panel (AID 1169). Also: test concentration not given here. Particulars: JC-1 mitochondrial potential fluorescence, higher = more signal.
The nature of assay [19]: JC-1 mitochondrial signal, unstimulated MM1S myeloma – cell-based, JC-1 fluorescence, 24 h, 100 nL compound, profiling panel (AID 1170). Also: test concentration not given here. Particulars: MM1S mitochondrial potential, higher = more signal.
The nature of assay [20]: resazurin metabolic signal in A549 cells – cell-based, resazurin fluorescence, 24 h, PK04 Diversity Set, profiling panel (AID 1171). Also: test concentration not given here. Conditions: A549 viability, higher = more signal, called active from +8 up or from −8 down.

Calls of active or inactive are those of the source.

Sequence of NADPH oxidase 5 (Homo sapiens) (Q96PH1 whole entry, looked up): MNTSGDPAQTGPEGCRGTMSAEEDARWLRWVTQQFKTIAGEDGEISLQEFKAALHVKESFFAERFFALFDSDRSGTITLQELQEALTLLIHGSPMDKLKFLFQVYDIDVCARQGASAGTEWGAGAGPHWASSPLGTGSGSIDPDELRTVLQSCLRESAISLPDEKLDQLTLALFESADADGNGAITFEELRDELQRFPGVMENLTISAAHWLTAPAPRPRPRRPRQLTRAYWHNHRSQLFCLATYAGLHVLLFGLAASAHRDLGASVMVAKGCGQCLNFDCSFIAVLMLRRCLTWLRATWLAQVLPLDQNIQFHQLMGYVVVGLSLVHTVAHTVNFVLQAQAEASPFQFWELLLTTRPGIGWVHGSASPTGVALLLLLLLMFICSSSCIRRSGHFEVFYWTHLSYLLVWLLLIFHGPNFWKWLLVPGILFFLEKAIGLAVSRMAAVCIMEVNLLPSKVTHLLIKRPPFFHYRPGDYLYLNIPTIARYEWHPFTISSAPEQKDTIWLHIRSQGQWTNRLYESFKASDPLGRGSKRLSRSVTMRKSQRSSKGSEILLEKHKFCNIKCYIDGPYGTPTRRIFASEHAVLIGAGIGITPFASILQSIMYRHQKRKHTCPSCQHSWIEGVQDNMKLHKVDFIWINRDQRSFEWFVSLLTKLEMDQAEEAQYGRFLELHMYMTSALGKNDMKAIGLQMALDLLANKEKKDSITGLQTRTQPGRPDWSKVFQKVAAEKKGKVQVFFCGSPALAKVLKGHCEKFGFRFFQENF
Sequence of NADPH oxidase 4 (Homo sapiens) (Q9NPH5 whole entry, looked up): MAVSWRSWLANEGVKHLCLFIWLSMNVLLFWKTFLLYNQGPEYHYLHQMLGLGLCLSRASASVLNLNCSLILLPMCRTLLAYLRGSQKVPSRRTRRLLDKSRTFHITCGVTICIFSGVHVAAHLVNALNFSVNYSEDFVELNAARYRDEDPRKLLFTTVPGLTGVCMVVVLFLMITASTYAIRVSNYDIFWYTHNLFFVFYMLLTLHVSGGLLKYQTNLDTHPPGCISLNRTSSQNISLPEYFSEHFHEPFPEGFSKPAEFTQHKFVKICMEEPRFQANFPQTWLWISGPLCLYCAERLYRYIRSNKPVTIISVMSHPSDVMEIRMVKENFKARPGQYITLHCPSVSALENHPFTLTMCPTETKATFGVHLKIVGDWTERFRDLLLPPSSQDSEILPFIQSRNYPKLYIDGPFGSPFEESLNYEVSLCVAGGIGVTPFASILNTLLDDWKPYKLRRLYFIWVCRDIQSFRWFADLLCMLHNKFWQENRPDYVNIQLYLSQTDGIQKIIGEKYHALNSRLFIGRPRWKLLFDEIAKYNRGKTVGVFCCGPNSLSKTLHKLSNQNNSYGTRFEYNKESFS
Sequence of NADPH oxidase 2 (Homo sapiens) (P04839 whole entry, looked up): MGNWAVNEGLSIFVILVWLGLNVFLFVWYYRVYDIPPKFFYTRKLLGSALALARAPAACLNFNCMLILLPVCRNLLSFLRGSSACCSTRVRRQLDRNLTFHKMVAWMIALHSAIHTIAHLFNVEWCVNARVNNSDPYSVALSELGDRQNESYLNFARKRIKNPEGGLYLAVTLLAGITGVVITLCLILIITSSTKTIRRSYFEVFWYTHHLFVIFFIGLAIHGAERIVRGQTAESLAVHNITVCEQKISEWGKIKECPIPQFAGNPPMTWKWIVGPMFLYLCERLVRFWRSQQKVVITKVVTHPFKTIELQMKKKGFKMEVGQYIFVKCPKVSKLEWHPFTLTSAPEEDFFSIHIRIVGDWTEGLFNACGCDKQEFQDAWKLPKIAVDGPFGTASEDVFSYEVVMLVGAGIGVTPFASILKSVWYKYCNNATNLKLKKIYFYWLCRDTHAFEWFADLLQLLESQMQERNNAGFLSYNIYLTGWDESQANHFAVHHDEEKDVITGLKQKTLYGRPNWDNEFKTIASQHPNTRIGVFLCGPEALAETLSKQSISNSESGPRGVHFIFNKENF

`COC(=O)C(CC#Cc1ccc2c(c1)[C@]1(C(=O)N2)[C@H](c2ccc(O)cc2)N2[C@H](c3ccccc3)[C@H](c3ccccc3)OC(=O)[C@H]2[C@@H]1C(=O)N1CCN(c2ncccn2)CC1)C(=O)OC`: the z-score in [1] was 0.347 (inactive); in assay [3], 5.42 (inactive); in [4], 0.658 (inactive); in assay [5], 1.93 (inactive); in assay [6], 0.515 (inactive); in assay [7], 0.355. Also, the z-score in assay [8] is 1.91 (inactive); in assay [9], 0.857 (inactive); in [10], 1.54; in assay [11] it was -0.112; in [12], -0.274; in assay [13], 0.9. In addition, the z-score in assay [14] was -2.43; in [15] it was -4.48; in assay [16], -0.758; in assay [17], 0.999 (inactive); in assay [18] it was -1.07; in assay [19] it was -2.02. The z-score in assay [20] is -0.558 (inactive). Further, the composite z-score in [2] amounted to 0.027.
`OCCCC1=CC(C2CC2)N(Cc2cccc(OC(F)(F)F)c2)CC1` (stereo not given): the z-score in assay [1] was -0.469 (inactive); in assay [3] it was 1.82 (inactive); in [4], 0.539 (inactive); in assay [5], 0.982 (inactive); in [6] it was 0.675 (inactive); in [7], 0.473. Besides, the z-score was -1.2 (inactive) in assay [8]; -0.822 (inactive) in assay [9]; -1.48 in assay [10]; -0.346 in assay [11]; 0.643 in [12]; 0.43 in assay [13]. Further, the z-score was -0.522 in [14]; 0.0997 in assay [15]; 0.64 in assay [16]; 0.319 (inactive) in assay [17]; 0.48 in [18]; 0.572 in [19]. The z-score in assay [20] was 1.83 (inactive). Also, the composite z-score in assay [2] is -0.0813.
With `O=C(O)[C@H](Cc1ccccc1)n1cc(-c2ccccc2)nn1`, the z-score in assay [1] is -0.695 (inactive); in assay [3], -0.256 (inactive); in assay [4], 0.216 (inactive); in assay [5], -0.564 (inactive); in assay [6], 0.161 (inactive); in assay [7], 0.473. For the same compound, the z-score in [8] was -1.58 (inactive); in [9], 0.283 (inactive); in assay [10], -0.837; in assay [11] it was -0.757; in assay [12], -0.853; in assay [13], -0.177. For the same compound, the z-score in assay [14] is 0.269; in assay [15], -0.157; in [16], -0.601; in assay [17], -0.0821 (inactive); in [18], 0.666; in assay [19], 0.348. The z-score in assay [20] is -0.143 (inactive). In addition, in assay [2], the composite z-score is -0.144.
Take `O=C1NC(=O)C2C1C=CC(C(O)C1CC=CCC1)N2Nc1ccccn1` (stereo not given): the z-score in assay [1] was -0.629 (inactive); in assay [3], -0.158 (inactive); in assay [4] it was -0.0567 (inactive); in assay [5], 0.0677 (inactive); in [6], 0.288 (inactive); in [7] it was -0.259. The z-score was -2.27 (inactive) in [8]; -2.52 (inactive) in assay [9]; -1.61 in assay [10]; -0.905 in assay [11]; -0.635 in [12]; 1.06 in assay [13]. For the same compound, the z-score was 0.0581 in assay [14]; -0.362 in assay [15]; -0.265 in assay [16]; -0.147 (inactive) in assay [17]; -0.074 in assay [18]; -0.642 in [19]. Moreover, the z-score in assay [20] is -1.44 (inactive). In addition, the composite z-score in [2] was -0.0172.
`CCCC1(C(=O)OC)C=C2C(=C(c3ccccc3)C(=O)C2C)CN1` (stereo not given): the z-score in [1] was -1.23 (inactive); in assay [3], 2.2 (inactive); in assay [4] it was 0.194 (inactive); in [5] it was 0.923 (inactive); in assay [6], 0.324 (inactive); in assay [7] it was -0.267. Also, the z-score was -0.2 (inactive) in assay [8]; -2.64 (inactive) in assay [9]; -2.63 in [10]; -1 in assay [11]; -0.446 in assay [12]; -0.5 in assay [13]. The z-score in [14] is 0.136; in assay [15] it was -1.14; in assay [16], 0.0027; in [17] it was -1.23 (inactive); in assay [18] it was -0.198; in assay [19], -0.949. The z-score in assay [20] was -0.42 (inactive). The composite z-score in assay [2] came to 0.51.
For the compound `COc1ccc([Si](C)(C)[C@H]2[C@H](CC(=O)N3CCC[C@H]3CO)O[C@@]3(C(=O)N(Cc4cccc(N5CCOC5=O)c4)c4ccccc43)[C@@H]2C)cc1`, the z-score in assay [1] was 1.18 (inactive); in assay [3], 4.76 (inactive); in [4], 1.13 (inactive); in assay [5], 0.618 (inactive); in assay [6], 0.722 (inactive); in [7], 0.305. The z-score in [8] is 1.73 (inactive); in assay [9], 1.76 (inactive); in assay [10] it was 4.67; in assay [11], -0.0923; in assay [12], 0.1; in assay [13] it was -0.0734. The z-score is -2.19 in assay [14]; -3 in [15]; 2.76 in assay [16]; -0.0541 (inactive) in [17]; -0.952 in [18]; -0.0702 in [19]. In addition, in [20], the z-score is 0.299 (inactive). The compound also yielded a composite z-score in assay [2] of -0.017.
Take `O=C1N(CCS(=O)(=O)c2ccccc2)c2ccccc2[C@@H]2OC(c3ccc(OCCCO)cc3)=N[C@]12Cc1ccccc1`: the z-score is 0.0442 (inactive) in assay [1]; 30.9 (active) in assay [3]; 24.6 (active) in assay [4]; 2.85 (inactive) in assay [5]; 6.38 (inactive) in assay [6]; 2.01 in assay [7]. The z-score in [8] was -2.55 (inactive); in assay [9], 0.645 (inactive); in assay [10], -1.18; in assay [11], 0.661; in [12], 1.33; in [13], 0.993. The z-score was -2.75 in [14]; -1.58 in assay [15]; 0.637 in assay [16]; 2.24 (inactive) in assay [17]; -0.407 in assay [18]; -0.989 in assay [19]. For the same compound, the z-score in assay [20] is -2.13 (inactive). The compound further displayed a composite z-score in assay [2] of -0.081.
